Experimental findings from PubChem BioAssay AID1851 (National Center for Advancing Translational Sciences (NCATS), 2009) are described below.

Screen size: about 16,000 compounds; about 5,700 (36%) were called active. Not shown: some 24% with an inconclusive outcome. This is one part of the list. Values without a mark were called inactive. The call rests on the fitted dose curve; in most records, active means well fitted curve in the direction sought with a large enough effect; inconclusive means small, poorly fitted or top-dose-only effect, or effect the other way; inactive means no such curve, though single readings can be large or run the other way.
On the % scale 0 is the no-effect control and ±100 the full control effect.

Sequence of Cytochrome P450 1A2 (Homo sapiens) (P05177 whole entry, looked up): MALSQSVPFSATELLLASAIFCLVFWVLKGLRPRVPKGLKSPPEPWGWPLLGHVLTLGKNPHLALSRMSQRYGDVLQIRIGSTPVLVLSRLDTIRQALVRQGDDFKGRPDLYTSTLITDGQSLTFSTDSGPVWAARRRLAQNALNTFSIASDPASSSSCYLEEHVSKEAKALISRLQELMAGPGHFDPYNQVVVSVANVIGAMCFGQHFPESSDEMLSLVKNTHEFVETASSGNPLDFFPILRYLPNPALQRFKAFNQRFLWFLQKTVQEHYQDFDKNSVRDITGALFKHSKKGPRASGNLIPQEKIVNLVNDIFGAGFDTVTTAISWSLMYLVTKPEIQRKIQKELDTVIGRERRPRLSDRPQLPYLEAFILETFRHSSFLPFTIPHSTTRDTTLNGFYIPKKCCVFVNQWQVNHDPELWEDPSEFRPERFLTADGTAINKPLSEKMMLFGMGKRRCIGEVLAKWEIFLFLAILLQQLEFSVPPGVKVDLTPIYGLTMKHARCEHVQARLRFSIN

The experiment has as its target Cytochrome P450 1A2 (Homo sapiens) (UniProt P05177). Briefly: Cytochrome panel assay with activity outcomes. The following applies: recombinant CYP, pro-luciferin dealkylation, luminescence, p450-cyp1a2; series mostly up to 57.1 µM; activity, negative = inhibition: at the top concentration.
Regarding `COCC(=O)N1CCC2(CC1)CCN(c1ncccn1)CC2`, the “activity, negative = inhibition” value was 1.86%.

For the molecule `O=C(NC1CCCc2ccccc21)C1CCN(S(=O)(=O)N2CCCCCC2)CC1` (configuration not stated), the “activity, negative = inhibition” value was -7.71%.

Regarding `Nc1nonc1-c1nc2ccccc2n1Cc1ccc(F)cc1Cl`, the half-maximal activity concentration (AC50) is 0.2 µM (active).

As for `CC(=O)c1cc(NC(=O)c2ccccc2)c(=O)oc1/C=C/N(C)C`, the AC50 was 12.6 µM (active).

`Cc1nnc(NC(=O)CSc2ncnc3c2cnn3-c2ccccc2C)s1`: the “activity, negative = inhibition” value is 1.29%.

As to `O=C(CNS(=O)(=O)c1ccc(Br)s1)N1CCC(N2CCCCC2)CC1`, the “activity, negative = inhibition” value is -3.52%.

As for `CCc1ccc(N2C(=O)c3ccc4c5c(ccc(c35)C2=O)CC4)cc1`, the concentration at half-maximal activity (AC50) was 4.47 µM (active).

Take `CCCC1(C(=O)OC)C=C2C(=C(c3ccccc3)C(=O)C2C)CN1` (configuration not stated): the AC50 is 15.8 µM (active).

In the case of `CCn1nnnc1SCC(=O)NC1CCCC1`, the “activity, negative = inhibition” value is -18%.

With `O=C(c1csnn1)N1CCC2(CCCN(Cc3ccccc3)C2)CC1`, the “activity, negative = inhibition” value was -7.35%.

Take `COCCn1c(=O)cnc2cnc(Nc3cccc(OC)c3)nc21`: the concentration at half-maximal activity (AC50) was 0.794 µM (active).

On to `CN1CCN(c2ncc3nc(-c4cn(C)c5ccccc45)c(=O)n(CCC#N)c3n2)CC1`, for which the half-maximal activity concentration (AC50) – broadly, the concentration at which the activity in the assay is half-maximal – is 15.8 µM (active).

Consider `CCOC(=O)Cc1csc(NC(=O)CCCCCN2C(=O)c3ccccc3C2=O)n1`, for which the half-maximal activity concentration (AC50) was 1.78 µM (active).

Consider `CO[C@H]1COC(=O)[C@@H](C)COC(=O)[C@@H](COCc2ccccc2)NC(=O)C/C=C\[C@H]1C`, for which the activity, negative = inhibition was 3.03% [at 11.4 µM].

In the case of `COc1cccc(-c2ccc3ncnc(Nc4ccccc4)c3c2)c1`, the AC50 was 1 µM (active).

`CC(=O)Nc1ccc(NC(=O)Cn2c(-c3ccc(F)cc3)cnc2SCC(=O)Nc2c(C)cccc2C)cc1`: the “activity, negative = inhibition” value is 1.9%.

Consider `NC(=O)c1csc(-c2ccc(CO)o2)n1`, for which the activity, negative = inhibition was -13.1% [at 11.4 µM].

With `Cc1c(OCC(F)(F)F)ccnc1CSc1nc2ccccc2[nH]1`, the half-maximal activity concentration (AC50) was 3.55 µM (active).

For `CCn1c(Cc2ccccc2)nnc1SCC(=O)NC(C)(C)C`, the “activity, negative = inhibition” value is -26.9%.

Turning to `Cc1cc(N2CCN(c3nc4ccccc4s3)CC2)n2ncnc2n1`, the half-maximal activity concentration (AC50) is 15.8 µM (active).

With `CC(C)N1CCN(c2ccncc2S(=O)(=O)N2CCCCC2)CC1`, the activity, negative = inhibition is -16.9% [at 2.29 µM].

Consider `CCC(=O)c1ccc(OCC(O)CN2CCCCC2)cc1` (configuration not stated), for which the “activity, negative = inhibition” value is 9.96%.

In the case of `COc1ccc(C2=Nc3cccc4cccc(c34)N2)cc1`, the AC50 is 0.631 µM (active).

`CS(=O)(=O)N1CCC2(CC1)CN(C(=O)Nc1cccc(C#N)c1)C2`: the “activity, negative = inhibition” value was -18.1%.

Consider `CC(C)c1ccccc1-n1c(SCC(=O)N2CCN(c3ccccc3)CC2)nnc1-c1cccnc1`, for which the “activity, negative = inhibition” value is -23.2%.

For the molecule `COc1ccc(CNc2ccnc(-c3c(C)noc3C)n2)c(OC)c1`, the concentration at half-maximal activity (AC50) was 1.26 µM (active).

Turning to `COc1ccc(NC(=O)N2CC[C@@]3(CCCN(C(=O)c4cccn4C)C3)C2)cc1`, the “activity, negative = inhibition” value was -11.7%.

With `Cc1ccc(C)c(NC(=O)c2ncn[nH]2)c1`, the concentration at half-maximal activity (AC50) is 15.8 µM (active).

Regarding `O=C(Nc1cccnc1)c1ccc2snnc2c1`, the AC50 was 0.0631 µM (active).

On to `COc1cccc(-c2cc(NCCc3c[nH]c4ccc(OC)cc34)ncn2)c1`, for which the half-maximal activity concentration (AC50) was 0.794 µM (active).

As to `Cc1cc2c(nc1C)CCCN2C[C@H](C)O/N=C1/[C@H]2O[C@@H]2[C@@H](O)[C@H]2[C@H]1CCn1c(=O)n(-c3ccccc3)c(=O)n12`, the activity, negative = inhibition was 2.9% [at 11.4 µM].

As for `CC(Sc1ccc2c(c1)OCCO2)C(=O)Nc1ncc(Cl)cc1Cl` (configuration not stated), the AC50 is 6.31 µM (active).

`CN(C)c1ccc(-c2nccc(NCc3ccccc3)n2)cc1`: the concentration at half-maximal activity (AC50) is 1.26 µM (active).

Turning to `CC(=O)[C@H]([C@@H](c1ccccc1)N1CCOCC1)N1CCOCC1`, the activity, negative = inhibition was 2.19% [at 11.4 µM].

As for `c1cncc(CNc2ccnc(-c3ccc4c(c3)OCO4)n2)c1`, the AC50 was 0.126 µM (active).

Consider `COC(=O)N1CCC[C@@]2(CCN(C(=O)Nc3ccc(OC)cc3)C2)C1`, for which the “activity, negative = inhibition” value was -2.89%.

`COc1ccccc1CNc1ccnc(-c2c(C)noc2C)n1`: the AC50 was 0.398 µM (active).

Turning to `O[C@H](COc1ccccc1)CN1CCCCC1`, the activity, negative = inhibition was -3.85% [at 11.4 µM].

Take `CC(=O)NCCNc1cc(-c2ccccc2C)ncn1`: the concentration at half-maximal activity (AC50) was 15.8 µM (active).

As to `Cc1ccc(C(=O)NCC2CCCO2)cc1N1CCCC1=O` (configuration not stated), the “activity, negative = inhibition” value was -17.5%.

As for `COc1ccc(NC(=O)N2CCCC3(CCN(C(=O)c4cccc(F)c4)CC3)C2)cc1`, the “activity, negative = inhibition” value is -13.1%.

Consider `O=C(c1ccncc1)N1CCC2(CCN(Cc3nccs3)CC2)CC1`, for which the “activity, negative = inhibition” value was -21.6%.

`CC(C)[C@@H](OCc1ccccc1)[C@H](C)/C=N\OC[C@@H](O)[C@@H]1O[C@@H]2OC(C)(C)O[C@@H]2[C@H]1O`: the activity, negative = inhibition was -0.825% [at 11.4 µM].

Take `Cc1ccc(C(c2nnnn2CC2CCCO2)N2CCN(C(=O)c3ccco3)CC2)cc1` (configuration not stated): the “activity, negative = inhibition” value was -19.2%.

On to `O=C(c1cc(C(F)(F)F)cc(C(F)(F)F)c1)N1CCC[C@@]2(CCN(c3ccccc3)C2)C1`, for which the “activity, negative = inhibition” value was -17.8%.

Turning to `Cc1ccc(NC(=O)CN(C)C(=O)CSc2n[nH]c(N)n2)cc1`, the “activity, negative = inhibition” value was 8.75%.

With `O=C(NNC(=O)C1CC(c2cccnc2)=NO1)Nc1cccc(F)c1` (configuration not stated), the half-maximal activity concentration (AC50) is 14.1 µM (active).
